Here are results for three compounds from ChEMBL document CHEMBL4513154, “CO-ADD screening of Jain University (India) compounds”.

Measured potencies and affinities stand elsewhere.

One experiment relates to Klebsiella pneumoniae. The note with it: Concentration 32 ug.mL-1; ASSAY_TEST Inhibition of Bacterial Growth; detection method Absorption (OD600); MEDIA CAMHB; plate type 384well; NBS; CORNING #3640; time 18 hr.
As for `Clc1ccc(Cn2c(-c3cscn3)nc3ccccc32)cn1`, the Inhibition is on record as 12.39%.

With `Clc1ccc(Cn2c(-c3cscn3)nc3c(Cl)cccc32)cn1`, the Inhibition is recorded as 14.39%.

Turning to `Clc1ccc2c(c1)nc(-c1cscn1)n2Cc1ccc(Cl)nc1`, the Inhibition was -1.17%.

For the next experiment, the system named is Candida albicans. The note with it: 32 ug/mL.
For `Clc1ccc(Cn2c(-c3cscn3)nc3ccccc32)cn1`, the Inhibition worked out at 0.69%.

Consider `Clc1ccc(Cn2c(-c3cscn3)nc3c(Cl)cccc32)cn1`, for which the Inhibition stood at 1.41%.

For the compound `Clc1ccc2c(c1)nc(-c1cscn1)n2Cc1ccc(Cl)nc1`, the Inhibition turned out to be 2.99%.

The next experiment relates to Cryptococcus neoformans. As to conditions: Concentration 32 ug.mL-1; ASSAY_TEST Inhibition of Fungal Growth; detection method Resazurin; Absorption (OD600-OD570); plate type 384well; NBS; CORNING #3640. (In general: Resazurin is reduced to fluorescent resorufin, in cell work by metabolically active cells.)
For `Clc1ccc(Cn2c(-c3cscn3)nc3ccccc32)cn1`, the Inhibition was -39.39%.

Take `Clc1ccc(Cn2c(-c3cscn3)nc3c(Cl)cccc32)cn1`: the Inhibition is -19.98%.

On to `Clc1ccc2c(c1)nc(-c1cscn1)n2Cc1ccc(Cl)nc1`, for which the Inhibition is on record as -29.64%.

In general, Inhibition refers to the relative decrease from the control value, in per cent.
